Screening results deposited in PubChem by National Center for Advancing Translational Sciences (NCATS).
Hits are enriched below; roughly 7.7% of the tested compounds scored in any of these assays.
HCMV inh – qHTS Assay for inhibitors of the human cytomegalovirus (HCMV) | HFF cells, HCMV-luciferase reporter, 72 h; stronger effect = lower value | activity change, negative = inhibition, % at 57.5 µM | 410,000 compounds, 4.5% hits | AID 1259415, 2018; in the data active means activity change below about -60%; inconclusive means no clear call, values can overlap the other calls; inactive means above about -39%
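Inhibition of viral replication was scored as loss of reporter luminescence in HFFs infected with HCMV-luciferase (MOI 1 PFU/cell) for 72 h; compounds tested at 2 doses, normalized to buffer and Salinomycin controls.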
Sm TGR inh – qHTS Assay for the Inhibitors of Schistosoma Mansoni Peroxiredoxins; 360,000 compounds, 3% hits; Potency, µM (series often up to 114 µM), for inactives: at the top dose activity change, negative = inhibition, hits mostly inhibitors; purified TGR, DTNB reduction, TNB absorbance 405 nm; AID 485364, 2010; further: potency means the concentration at half of the fitted maximal effect; nearly all actives have a fitted effect of over 60% in size
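TGR 20 nM + NADPH 100 uM (dispensed conc.), cpd preinc 15 min RT; start with NADPH (500 uM addition) then DTNB (15 mM addition). Kinetic TNB absorbance, 405 nm filter. Four-parameter Hill fit across titration.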
FBPA Giardia inh – qHTS Assay for Inhibitors of Fructose-1,6-bisphosphate Aldolase from Giardia Lamblia. Potency, µM (highest dose often 59.6 µM), for the others: top-dose activity, negative = inhibition, usual class: inhibitors. 290,000 compounds, 0.71% hits. A8B2U2. purified Giardia FBPA. AID 2451, 2010; further: potency means the concentration at half of the fitted maximal effect; nearly all actives have a fitted effect of over 55% in size
Target sequence (A8B2U2 whole entry, looked up): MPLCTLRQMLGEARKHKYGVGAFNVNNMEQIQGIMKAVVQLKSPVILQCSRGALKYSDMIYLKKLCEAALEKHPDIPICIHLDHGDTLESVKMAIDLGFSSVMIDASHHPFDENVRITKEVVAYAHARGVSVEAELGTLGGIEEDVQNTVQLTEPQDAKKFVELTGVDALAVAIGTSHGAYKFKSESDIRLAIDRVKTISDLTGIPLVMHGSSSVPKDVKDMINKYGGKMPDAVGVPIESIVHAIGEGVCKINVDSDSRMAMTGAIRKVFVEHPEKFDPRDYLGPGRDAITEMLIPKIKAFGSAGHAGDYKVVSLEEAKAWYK
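40 nM FBPA preincubated 10 min at RT with compound (up to 57.5 uM final), then substrate plus GAPDH/TPI/NAD/arsenate coupling and diaphorase/resazurin added. Fluorescence read after 20 min at RT, 525/598 nm.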
TbPYK inhibitor – qHTS of Trypanosoma Brucei Inhibitors | pyruvate kinase (Trypanosoma brucei), Q57TT1 | TbPYK enzyme, Kinase-Glo Plus ATP luminescence, 45 min | Potency, µM (doses to about 76.8 µM), for inactives: at the highest dose activity, negative = inhibition, actives largely listed as inhibitors | 410,000 compounds, 0.12% hits | AID 624173, 2012; further: potency means the concentration at half of the fitted maximal effect; nearly all actives have a fitted effect of over 50% in size
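Quantitative HTS: titrated library compounds versus trypanosomal pyruvate kinase in TEA buffer (pH 7.2) containing KCl, MgCl2, BSA and Tween-20. Reactions were initiated with ADP, 130 uM final. Kinase-Glo Plus luminescence was read after 45 min at RT.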
FMDV antiviral – High Throughput Screening for Foot and Mouth Disease Virus Antivirals; FMDV antiviral cell-based qHTS; Potency, µM (top dose mostly 57.9 µM), without a hit: at the highest dose activity change, negative = inhibition, usual class: inhibitors; AID 1159524, 2015; 410,000 compounds, 1.2% hits; calls by dose curve; tested in HEK293T cells; further: read-out not given here; potency means the concentration at half of the fitted maximal effect; nearly all actives have a fitted effect of over 45% in size
RE007 growth inh – qHTS Assay for Inhibitors of the HIV-1 protein Vpr. S. pombe RE007 Vpr strain, BacTiter-Glo ATP luminescence, 24 h. Potency, µM (series often up to 92.2 µM), for the others: at the highest dose activity change, negative = less growth, hits mostly inhibitors. 360,000 compounds, 0.21% hits. AID 651644, 2012; active means well fitted falling curve with a large enough effect; inconclusive means small, poorly fitted or top-dose-only effect; inactive means no such curve, though single readings can be large or run the other way; further: potency means the concentration at half of the fitted maximal effect; nearly all actives have a fitted effect of over 50% in size
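Fission yeast strain RE007, carrying one chromosomally integrated HIV-1 vpr copy, was seeded at OD 0.01 in PMG+AL medium with 23 nL pinned compound. After 24 h at 30 °C and 99% humidity, viability was read by BacTiter-Glo luminescence.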
* hit, by the source's call; ? = inconclusive; . = no result shown; [ ] = remark or other dose. Unless noted, the call rests on the fitted dose curve; in most records, active means well fitted curve in the direction sought with a large enough effect; inconclusive means small, poorly fitted or top-dose-only effect, or another doubt; inactive means no such curve, though single readings can be large; an effect the other way counts as inactive or inconclusive. On the % scale 0 is the no-effect control and ±100 the full control effect.

SMILES	HCMV inh	Sm TGR inh	FBPA Giardia inh	TbPYK inhibitor	FMDV antiviral	RE007 growth inh
CC(C)CCNC(=O)N1CCN(S(=O)(=O)c2ccc3c(ccn3C)c2)CC1	22	5%	.	-1%	-14%	.
CCn1nc(C(=O)N2CCc3ccccc32)c2ccccc2c1=O	4	1%	.	4%	0%	12%
CCCCCCN(CCCCCC)C(=O)Cc1c(-c2ccc(Cl)cc2)[nH]c2ccc(Cl)cc12	.	.	3%	.	-12%	.
CCOc1ccc(NS(=O)(=O)c2ccc(C(=O)N3CCCC(C)C3)cc2)cc1 (stereo unspecified)	-63*	2%	.	3%	0%	-5%
COc1ccc(OC(C)C(=O)NCc2nc(-c3ccc(Cl)cc3)no2)cc1 (stereo unspecified)	-9	17%	.	-28%	?	.
CCOC(=O)N1CCN(C(=O)CSCC(=O)Nc2nc(-c3ccc(-c4ccccc4)cc3)cs2)CC1	-77*	-14%	-2%	-9%	?	-9%
COCCNC(=O)C1CCCN(C(=O)c2cc(C)n(C(C)(C)C)n2)CC1 (stereo unspecified)	-25	.	.	-3%	-8%	4%
O=C(Nc1ccc(Cl)c(C(F)(F)F)c1)C1Cc2c(-c3ccccc3)ccnc2O1 (stereo unspecified)	-84*	.	.	-7%	-27%	4%
O=[N+]([O-])c1ccc2nc(/C=C/c3ccc(Cl)cc3)[nH]c2c1	-86*	-7%	?	-2%	.	-26%
CN(Cc1ccco1)Cc1ccc(O)c2ncccc12	.	0.71µM*	.	-1%	2%	.
O=S(=O)(NCc1ccccc1)c1ccc(Cl)cc1	-29	-10%	-4%	-1%	80%	3%
COc1ccccc1-c1cc(C(=O)Nc2c(C)nn(Cc3ccc(Cl)cc3)c2C)no1	-74*	8%	.	13%	28µM*	.
COc1ccc(NC(=O)/C(Cl)=C(/Cl)S(=O)(=O)Cc2ccc(C)cc2)cn1	.	2.5µM*	-7%	11%	22µM*	?
Cc1ccc2nc(Cl)c3nnnn3c2c1	.	1.4µM*	11%	0%	13µM*	25µM*
COC(=O)C(C)Oc1ccc2c(c1)O/C(=C\c1ccco1)C2=O (stereo unspecified)	31	20µM*	4%	7%	22%	-9%
Cc1noc(/C=C/c2cccnc2)c1[N+](=O)[O-]	-98*	?	0%	2%	14µM*	?
Cc1cccc(C)c1OCC(=O)NCC1(N(C)C)CCCCC1	17	-3%	.	1%	3%	.
O=C(O)c1ccc(N2C(=O)CC(N3CCN(c4cccc(C(F)(F)F)c4)CC3)C2=O)cc1 (stereo unspecified)	-14	89µM*	2%	1%	-15%	-15%
O=C(NC1CC1)C1=C[C@H](C2CCCCC2)C[C@H](OCCCCO)O1	-64*	-5%	0%	0%	4%	2%
C=CCN(CC=C)C[C@@H]1CSCCS(=O)(=O)N1	10	.	.	.	.	.
CC(=O)OC[C@@H]1O[C@@H](O/N=C2/C[C@@H](O)[C@@H](O)[C@@H]3[C@@H]4C(=O)N(c5cccc(Oc6ccccc6)c5)C(=O)[C@H]4CC[C@@H]23)[C@H](OC(C)=O)[C@H](OC(C)=O)[C@@H]1OC(C)=O	.	.	1%[12.9 µM]	.	.	.
COc1ccc(S(=O)(=O)c2c(SC)nn(Cc3ccccc3C)c2NC(C)=O)cc1	-38	2%	.	3%	3%	.
N=C1S/C(=C\c2ccco2)C(=O)N1c1nccs1	-115*	22µM*	-18%	-6%	-2%	-10%
CC(=O)NC(C)c1cc(Cl)c2ccccc2c1O (stereo unspecified)	-4	-30%	.	-3%	0%	.
CCc1cccc(NC(=O)C(Cc2ccccc2)NS(=O)(=O)c2ccc3c(c2)oc(=O)n3C)c1 (stereo unspecified)	-2	2%	.	7%	11%	.
SMILES	HCMV inh	Sm TGR inh	FBPA Giardia inh	TbPYK inhibitor	FMDV antiviral	RE007 growth inh
O=C(Nc1ccc2ccccc2c1)C(=O)c1ccccc1F	-19	.	.	.	.	.
COc1ccc(/C=C/C2=CCN(C)CC2)cc1	15	32µM*	-17%	3%	51%	4%
CC1CCN(C2CC(=O)N(c3ccccc3)C2=O)CC1 (stereo unspecified)	-11	28µM*	5%	-2%	-2%	20µM*
COc1ccccc1CNC(=O)CN1C(=O)CSc2ccc(S(=O)(=O)N(C)C)cc21	5	6%	.	0%	-20%	.
O=C(c1cc(-c2ccccc2)on1)N1CCOc2ccc(CN3CCN(c4ccccn4)CC3)cc2C1	.	.	.	.	-1%	.
CCN(CC)c1ccc(C(NC(=O)C(C)C)c2ccc3cccnc3c2O)cc1 (stereo unspecified)	-99*	.	.	-5%	-22%	-21%
CCCN1CCc2c(sc(NC(=O)CCS(=O)(=O)c3ccccc3)c2C(=O)OC)C1	-9	22µM*	.	-1%	-11%	2%
CCc1ccccc1NC(=O)C1CCCN(c2cnccn2)C1 (stereo unspecified)	-2	-5%	.	2%	0%	.
CCN(CC)S(=O)(=O)c1ccc2[nH]cc(C(=O)NCCC3=CCCCC3)c(=O)c2c1	-83*	-32%	-3%	5%	14µM*	29%
O=C1NC(=O)C(=Cc2ccc(-c3ccc(Cl)cc3)o2)C(=O)N1	.	?	3%	?	32µM*	35%
CN(CCc1ccc(Cl)c(Cl)c1)CCN1CCCCCC1	.	.	-11%	.	.	.
O=C(CCc1nnc(Cc2ccc3c(c2)OCO3)o1)NCc1nc2ccccc2s1	51	28µM*	1%	-7%	-4%	-9%
S=c1nc(-c2ccccc2)n(Cc2ccco2)c2c1CCCC2	.	35µM*	-12%	.	.	.
Cc1ccc(CNC(=O)c2nn(C)c(C)c2[N+](=O)[O-])cc1	-27	5%	0%	-4%	-7%	?
CCC(NC(=O)Nc1ccc(O)cc1)(C(F)(F)F)C(F)(F)F	-70*	-24%	?	-3%	-24%	1%
N#CC(C(=O)OC1CCCCC1)c1nc2ccccc2nc1N1CCOCC1 (stereo unspecified)	-78*	-2%	6%	3%	0%	-4%
Cn1c(-c2cccc(F)c2)cc2cnc(Nc3cccnc3)cc21	7	.	.	.	.	.
